# “And” between values parts separate entries of the source, which are not always exact repeats. Equal values may be shown once. Inconclusive results are not listed. Where a structure was tested more than once in an assay, its records may differ in their call. The source made the active and inactive calls. Rule for the calls, unless noted: active = hit-call score of the fitted dose curve at least 0.9, where 1 is the maximum; inactive = score below 0.9.
# Legend:
# [1] = BSK_BT_PBMCCytotoxicity: PBMC Cytotoxicity Assessment in the BioMAP Diversity Plus: BT Assay (AID 2284225); details: primary human B cells with PBMC;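 note: PBMC viability measured by Alamar Blue dye reduction fluorescence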
# Outline: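 Viability by Alamar Blue reduction (6 h, ex/em 546/580 nm) after 90 h culture of SEB/TSST-1-activated PBMC (20 ng/mL each) given compound 1 h before activation. DMSO served as baseline for curve fitting.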
# [2] = read-out: Secreted IgG (sIgG), gene 3500; test: BSK_BT_sIgG: BioMAP Diversity Plus: BT Assay for Secreted IgG (sIgG) Biomarker Activity (AID 2284226); details: primary human B cells with PBMC
# Outline: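 Cells (B cells with peripheral blood mononuclear cells) are dosed, cultured 24 h, then supernatant IgG is measured by ELISA. DMSO serves as negative control; curves are fitted for signal increase.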
# [3] = BSK_BT_Bcell_Proliferation: Viability Assessment in the BioMAP Diversity Plus: BT Assay for B cell Proliferation (AID 2284227); details: primary human B cells with PBMC
# Outline: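 SRB-based protein staining (0.1% SRB after 10% TCA fixation, 560 nm) quantifies proliferation in human B cells co-cultured with PBMC, 72 h post-dosing, with signal gain scored relative to DMSO negative control.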
# [4] = read-out: Interleukin 6 (IL6), IL6 (gene 3569); test: BSK_BT_xIL6: BioMAP Diversity Plus: BT Assay for Interleukin 6 (IL6) Biomarker Activity (AID 2284228); details: primary human B cells with PBMC
# Outline: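 Readout: secreted IL-6 via Luminex xMAP multiplex, 24 h post-dosing. System: primary human B cells co-cultured with PBMC. Signal change scored relative to DMSO vehicle, positive fitting direction.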
# [5] = read-out: Tumor necrosis factor (Homo sapiens) (UniProt P01375); test: BSK_BT_xTNFa: BioMAP Diversity Plus: BT Assay for Tumor necrosis factor alpha (TNF-alpha) Biomarker Activity (AID 2284230); details: primary human B cells with PBMC
# Outline: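 Compounds were added to a B cell plus PBMC co-culture, and after 24 h secreted TNF-alpha was quantified with Luminex xMAP technology, with responses fitted upward from the DMSO control.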
# [6] = read-out: Vascular cell adhesion molecule 1 (VCAM1), VCAM1 (gene 7412); test: BSK_MyoF_VCAM1: BioMAP Diversity Plus: MyoF Assay for Vascular cell adhesion molecule 1 (VCAM1) Biomarker Activity (AID 2284231); details: primary human lung fibroblasts
# Outline: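 MyoF system, lung fibroblasts; 24 h post-dose; VCAM-1 by ELISA; gain-of-signal fit vs DMSO baseline.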
# [7] = read-out: Collagen III, COL3A1 (gene 1281); test: BSK_MyoF_CollagenIII: BioMAP Diversity Plus: MyoF Assay for Collagen III Biomarker Activity (AID 2284239); details: primary human lung fibroblasts
# Outline: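 Lung fibroblast culture; 24 h compound exposure; collagen III by ELISA; gain-of-signal fit vs DMSO baseline.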
# [8] = CCTE_Mundy_HCI_hNP1_Casp3_7: CCTE's Caspase-Glo 3/7 Assay in human neuroprogenitor cells for Apoptosis, Mundy Lab (AID 2284240)
# Outline: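 Neuroepithelial-lineage stem cells from WA09 embryonic cells were treated with chemicals after 40–44 h of culture. Twenty-four hours later, caspase-3/7 activation was detected luminescently after a 30 min room-temperature reagent step, with DMSO as baseline.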
# [9] = CCTE_Mundy_HCI_hNP1_CellTiter: CCTE's Cell Titer-Glo 2 Assay in human neuroprogenitor cells for Viability, Mundy Lab (AID 2284241; active = hit-call score of the fitted dose curve at least 0.9, where 1 is the maximum)
# Outline: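 Measures ATP content in human neural progenitors derived from WA09 embryonic cells. Read-out at 26.5 hours after dosing, with DMSO serving as the negative control and baseline.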
# [10] = read-out: Interleukin 17F (IL17F), IL17F (gene 112744); test: BSK_BT_xIL17F: BioMAP Diversity Plus: BT Assay for Interleukin 17F (IL17F) Biomarker Activity (AID 2284243); details: primary human B cells with PBMC
# Outline: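 Secreted IL-17F, read on LumineX xMAP beads, was taken as the endpoint. Cultures combined human B cells and peripheral blood mononuclear cells, sampled 24 hours after dosing, with DMSO serving as negative control.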
# [11] = read-out: Collagen I, COL1A1 (gene 1277); test: BSK_MyoF_CollagenI: BioMAP Diversity Plus: MyoF Assay for Collagen I Biomarker Activity (AID 2284238); details: primary human lung fibroblasts
# Outline: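 ELISA readout of Collagen I after 24 h chemical treatment of primary human lung fibroblast cultures; gain of signal scored relative to DMSO vehicle baseline.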
# [12] = read-out: Interleukin 17A (IL17A), IL17A (gene 3605); test: BSK_BT_xIL17A: BioMAP Diversity Plus: BT Assay for Interleukin 17A (IL17A) Biomarker Activity (AID 2284229); details: primary human B cells with PBMC
# Outline: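 Luminex xMAP readout of secreted IL-17A; human B cell + PBMC co-culture; 24 h post-dose; positive-direction fit vs DMSO negative control.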
# Chain of Tumor necrosis factor (Homo sapiens) (P01375 whole entry, looked up): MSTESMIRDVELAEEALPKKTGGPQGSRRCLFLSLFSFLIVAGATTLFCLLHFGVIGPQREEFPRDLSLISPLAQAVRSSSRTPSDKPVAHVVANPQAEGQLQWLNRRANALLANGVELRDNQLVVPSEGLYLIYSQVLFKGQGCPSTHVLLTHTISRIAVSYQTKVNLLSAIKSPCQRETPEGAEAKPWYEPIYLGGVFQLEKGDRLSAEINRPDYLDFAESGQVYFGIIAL
smiles,measurement,setting,value
O=C(O)C(F)(F)C(F)(F)C(F)(F)C(F)(F)C(F)(F)C(F)(F)C(F)(F)C(F)(F)Cl,AC50,[1],20.5 µM (active) and 22.2 µM (active)
same,outcome,[2],inactive
same,AC50,[3],8.64 µM (active) and 37.3 µM (active)
same,outcome,[4],inactive
same,outcome,[5],inactive
same,AC50,[6],43.5 µM (active) and 23.5 µM (active)
same,AC50,[7],17.6 µM (active) and 18.3 µM (active)
same,outcome,[8],inactive
same,outcome,[9],inactive
same,outcome,[10],inactive
CCCCOCCOCCOC(=O)CCCCC(=O)OCCOCCOCCCC,outcome,[1],inactive
same,outcome,[2],inactive
same,outcome,[3],inactive
same,outcome,[4],inactive
same,outcome,[5],inactive
same,outcome,[6],inactive
same,outcome,[7],inactive
same,outcome,[10],inactive
C=CC(F)(F)C(F)(F)C(F)(F)C(F)(F)C(F)(F)C(F)(F)C(F)(F)C(F)(F)C=C,outcome,[1],inactive
same,outcome,[2],inactive
same,outcome,[3],inactive
same,outcome,[4],inactive
same,outcome,[5],inactive
same,outcome,[6],inactive
same,outcome,[11],inactive
same,outcome,[7],inactive
same,outcome,[10],inactive
O[Si](c1ccccc1)(c1ccccc1)c1ccccc1,outcome,[1],inactive
same,AC50,[2],14.1 µM (active)
same,AC50,[3],27.3 µM (active)
same,outcome,[4],inactive
same,AC50,[12],28.9 µM (active)
same,AC50,[5],38.2 µM (active)
same,outcome,[6],inactive
same,AC50,[7],31.5 µM (active)
same,AC50,[10],32.6 µM (active)
FC(F)(F)C(F)(F)C(F)(F)C(F)(F)C(F)(F)C(F)(F)CC1CO1 (stereo not given),outcome,[1],inactive
same,outcome,[2],inactive
same,outcome,[3],inactive
same,outcome,[4],inactive
same,outcome,[5],inactive
same,outcome,[6],inactive
same,outcome,[7],inactive
same,outcome,[8],inactive
same,outcome,[9],inactive
same,outcome,[10],inactive
OCC(F)(F)C(F)(F)C(F)(F)C(F)F,outcome,[1],inactive
same,outcome,[2],inactive
same,outcome,[3],inactive
same,outcome,[4],inactive
same,outcome,[5],inactive
same,outcome,[6],inactive
same,outcome,[7],inactive
same,outcome,[8],inactive
same,outcome,[9],inactive
same,outcome,[10],inactive
NC(=O)C(F)(F)C(F)(F)C(F)(F)C(F)(F)F,outcome,[1],inactive
same,outcome,[2],inactive
same,outcome,[3],inactive
same,outcome,[4],inactive
same,outcome,[5],inactive
same,outcome,[6],inactive
same,outcome,[7],inactive
same,outcome,[10],inactive
FC(F)(F)C(F)(F)C(F)(F)C(F)(F)C(F)(F)C(F)(F)C(F)(F)Br,outcome,[1],inactive
same,outcome,[2],inactive
same,outcome,[3],inactive
same,outcome,[4],inactive
same,outcome,[5],inactive
same,outcome,[6],inactive
same,outcome,[11],inactive
same,outcome,[7],inactive
same,outcome,[10],inactive
C=CC/C=C/C/C=C/C/C=C/C,outcome,[1],inactive
same,outcome,[2],inactive
same,outcome,[3],inactive
same,outcome,[4],inactive
same,outcome,[12],inactive
same,outcome,[5],inactive
same,outcome,[6],inactive
same,outcome,[7],inactive
same,outcome,[10],inactive
O=C(O)C(F)(F)C(F)(F)C(F)F,outcome,[1],inactive
same,outcome,[2],inactive
same,outcome,[3],inactive
same,outcome,[4],inactive
same,outcome,[5],inactive
same,outcome,[6],inactive
same,outcome,[11],inactive
same,outcome,[7],inactive
same,outcome,[10],inactive
CCCCCCCOC(=O)c1ccccc1C(=O)OCCCCCCC,outcome,[1],inactive
same,AC50,[2],13.3 µM (active)
same,outcome,[3],inactive
same,outcome,[4],inactive
same,outcome,[5],inactive
same,outcome,[6],inactive
same,outcome,[7],inactive
same,AC50,[10],12.2 µM (active)
FC(F)(F)C(F)(F)C(F)(F)C(F)(F)C(F)(F)CCI,outcome,[1],inactive
same,outcome,[2],inactive
same,outcome,[3],inactive
same,outcome,[4],inactive
same,outcome,[5],inactive
same,outcome,[6],inactive
same,outcome,[7],inactive
same,outcome,[10],inactive
FC(F)(F)C(F)(F)C(F)(F)C(F)(F)CCI,outcome,[1],inactive
same,outcome,[2],inactive
same,outcome,[3],inactive
same,outcome,[4],inactive
same,outcome,[5],inactive
same,outcome,[6],inactive
same,outcome,[11],inactive
same,outcome,[7],inactive
same,outcome,[8],inactive
same,outcome,[9],inactive
same,outcome,[10],inactive
FC(F)(F)C(F)(F)C(F)(F)N(C(F)(F)C(F)(F)C(F)(F)F)C(F)(F)C(F)(F)C(F)(F)F,outcome,[1],inactive
same,outcome,[2],inactive
same,outcome,[3],inactive
same,outcome,[4],inactive
same,outcome,[5],inactive
same,outcome,[6],inactive
same,outcome,[11],inactive
same,outcome,[7],inactive
same,outcome,[10],inactive
O=S(=O)(OCC(F)F)C(F)(F)F,outcome,[1],inactive
same,outcome,[2],inactive
same,outcome,[3],inactive
same,outcome,[4],inactive
same,AC50,[5],1.01 µM (active)
same,outcome,[5],inactive
same,outcome,[6],inactive
same,outcome,[11],inactive
same,outcome,[7],inactive
same,outcome,[10],inactive
FC(F)(Br)C(F)(F)C(F)(F)C(F)(F)C(F)(F)C(F)(F)Br,outcome,[1],inactive
same,outcome,[2],inactive
same,outcome,[3],inactive
same,outcome,[4],inactive
same,outcome,[5],inactive
same,outcome,[6],inactive
same,outcome,[7],inactive
same,outcome,[10],inactive
CCO[Si](CCC(F)(F)C(F)(F)C(F)(F)C(F)(F)C(F)(F)C(F)(F)F)(OCC)OCC,outcome,[1],inactive
same,outcome,[2],inactive
same,outcome,[3],inactive
same,outcome,[4],inactive
same,outcome,[5],inactive
same,outcome,[6],inactive
same,outcome,[11],inactive
same,outcome,[7],inactive
same,outcome,[10],inactive
O=S(=O)(OCCOC(F)(F)F)C(F)(F)F,outcome,[1],inactive
same,outcome,[2],inactive
same,outcome,[3],inactive
same,outcome,[4],inactive
same,outcome,[5],inactive
same,outcome,[6],inactive
same,outcome,[11],inactive
same,outcome,[7],inactive
same,outcome,[10],inactive
CS(C)(=O)=O,outcome,[1],inactive
same,outcome,[2],inactive
same,outcome,[3],inactive
same,outcome,[4],inactive
same,outcome,[5],inactive
same,outcome,[6],inactive
same,outcome,[11],inactive
same,outcome,[7],inactive
same,outcome,[10],inactive
OCCCC(F)(F)C(F)(F)C(F)(F)F,outcome,[1],inactive
same,outcome,[2],inactive
same,outcome,[3],inactive
same,outcome,[4],inactive
same,outcome,[5],inactive
same,outcome,[6],inactive
same,outcome,[7],inactive
same,outcome,[10],inactive
